The values below come from PubChem BioAssay (NCATS).

“And” between values parts separate entries of the source, which are not always exact repeats. Equal entries are not always repeated. Values without a mark were called inactive. Results filed as inconclusive are left out. The source made the active and inactive calls. Unless noted, calls come from the whole dose curve; as a rule, active = well fitted curve in the direction sought with a large enough effect; inconclusive = small, poorly fitted or top-dose-only effect, or another doubt; inactive = no such curve, though single readings can be large; an effect the other way counts as inactive or inconclusive.

Assay [1] relates to Tov-21-G. Briefly: Primary qHTS to identify gynecologic anti-cancer compounds using libraries of approved drugs and bioactive compounds (AID 1345084). Note: nearly all actives have a fitted effect of over 55% in size. Note: potency is the fitted concentration of half-maximal effect. The following applies: Gynecologic cancer cell panel viability, ATPlite luminescence, 48 h; series mostly up to 57.5 µM. The method, boiled down:
(§1)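 Cytotoxicity screen measuring ATP content by luciferase luminescence. Each compound is applied at five concentrations for 48 h at 37 C with 5% CO2.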

Assay [2] deals with Tov112D. Described as above. The following applies: Gynecologic cancer cell panel viability, ATPlite luminescence, 48 h; series mostly up to 57.5 µM. The gist of the method:
as §1

Assay [3] is described as follows: Drug repurposing screens with cells derived from glioblastoma tumor samples (AID 1345199). For activity, negative = cell killing: % is set by controls: 0 for no effect and ±100 for the full control effect. Note: nearly all actives have a fitted effect of over 40% in size. Note: potency is the fitted concentration of half-maximal effect. The following applies: GBM patient neurospheres viability, ATP luminescence, 48 h. The gist of the method: (§2)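 Primary testing used CD133+ neurospheres from four GBM patients, seven concentrations, 48 h exposure and ATP-based viability; confirmation added three slower-growing patient lines.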

In assay [4] the test system is astro. The description is as above. The following applies: viability, ATP luminescence, 48 h; series mostly up to 45.9 µM. The gist of the method: as §2
Assay [5] deals with Nuclear receptor subfamily 1 group I member 2 (Rattus norvegicus) (UniProt Q9R1A7). Description: qHTS assay for small molecule activators of the rat pregnane X receptor (rPXR) signaling pathway (AID 651751; call rule not given here; note: 0% is about no effect). The following applies: rPXR reporter cells, luciferase (One-Glo), 24 h.
Assay [6] in a line: qHTS assay for small molecule activators of the human pregnane X receptor (PXR) signaling pathway (AID 720659; call rule not given here; note: 0% is about no effect).
[7] abbreviates: at 45.9 µM (top of the series), tumour line B.
[8] abbreviates: at 45.9 µM (top of the series), tumour line D.
The mark [9] stands for this setting: at 46 µM (top of the series), tumour line A.
The mark [10] stands for this setting: at 46.1 µM (top of the series), tumour line C.
Where [11] appears, read: at 20 µM (top of the series), tumour line C.
Setting [12] is: at 21.2 µM (top of the series), tumour line B.
[13] abbreviates: at 21.2 µM (top of the series), tumour line D.
The mark [14] stands for this setting: at 21.3 µM (top of the series), tumour line A.

Sequence of Nuclear receptor subfamily 1 group I member 2 (Rattus norvegicus) (Q9R1A7 whole entry, looked up): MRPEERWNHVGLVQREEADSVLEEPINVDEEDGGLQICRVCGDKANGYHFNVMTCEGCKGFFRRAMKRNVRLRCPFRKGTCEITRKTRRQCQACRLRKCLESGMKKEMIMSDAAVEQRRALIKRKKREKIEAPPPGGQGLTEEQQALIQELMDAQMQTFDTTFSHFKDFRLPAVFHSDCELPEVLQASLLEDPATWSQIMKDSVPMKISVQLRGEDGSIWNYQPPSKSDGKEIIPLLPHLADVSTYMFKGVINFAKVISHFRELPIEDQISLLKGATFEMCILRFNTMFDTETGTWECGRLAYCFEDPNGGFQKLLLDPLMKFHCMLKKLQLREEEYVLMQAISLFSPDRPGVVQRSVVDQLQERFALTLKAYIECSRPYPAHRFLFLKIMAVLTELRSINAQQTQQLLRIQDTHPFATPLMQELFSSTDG

`O=C(O)CCn1c2c(c3ccccc31)C[C@H](NS(=O)(=O)c1ccc(F)cc1)CC2`: the Potency result in assay [1], in assay [2] and in assay [4] was “inactive” in each case. Also, the activity, negative = cell killing in assay [3] (setting [7]) was -3.62%; in assay [3] (setting [8]), -7.83%; in assay [3] (setting [9]), -16.4%; in assay [3] (setting [10]), -18.1%.
In the case of `Cn1nnc2c(C(N)=O)ncn2c1=O`, the Potency result in assay [1], in assay [2] and in assay [4] was “inactive” in each case. Besides, the activity, negative = cell killing in assay [3] (setting [7]) is -3.24%; in assay [3] (setting [8]) it was -16.1%; in assay [3] (setting [9]) it was -21.4%; in assay [3] (setting [10]) it was -14.3%.
As to `CC1(C)[C@H](C(=O)O)N2C(=O)C[C@H]2S1(=O)=O`, the Potency entry in assay [1], in assay [2] and in assay [4] was “inactive” each time. For the same compound, the activity, negative = cell killing in assay [3] (setting [7]) is 1.79%; in assay [3] (setting [8]), -3.83%; in assay [3] (setting [9]) it was -4.41%; in assay [3] (setting [10]), 9.89%.
As to `Cc1oc(=O)oc1CN1CCN(c2cc3c(cc2F)c(=O)c(C(=O)O)c2n3C(C)S2)CC1` (stereo not drawn), the Potency entry in assay [1], in assay [2] and in assay [4] was “inactive” in each case. In addition, the activity, negative = cell killing is -20.2% in assay [3] (setting [7]), 7.6% in assay [3] (setting [8]), -22.8% in assay [3] (setting [9]) and -0.513% in assay [3] (setting [10]).
For the compound `Cc1cccc(Nc2ccncc2S(=O)(=O)NC(=O)NC(C)C)c1`, the Potency entry in assay [1], in assay [2] and in assay [4] was “inactive” throughout. For the same compound, the activity, negative = cell killing in assay [3] (setting [11]) is -12.8%; in assay [3] (setting [12]) it was -1.96%; in assay [3] (setting [13]) it was -26%; in assay [3] (setting [14]) it was -11%.
As to `Nc1ccc(S(=O)(=O)Nc2ccccn2)cc1`, the Potency entry in assay [1], in assay [2] and in assay [4] was “inactive” in each case. Moreover, the activity, negative = cell killing in assay [3] (setting [11]) is -7.01%; in assay [3] (setting [12]), 0.146%; in assay [3] (setting [13]) it was 5.31%; in assay [3] (setting [14]), -9.41%.
In the case of `CO[C@@]12[C@H](COC(N)=O)C3=C(C(=O)C(C)=C(N)C3=O)N1C[C@@H]1N[C@@H]12`, the figures for the Potency in assay [1] and in assay [2] were 14.1 µM (active) and 0.794 µM (active), respectively. In addition, the activity, negative = cell killing in assay [3] (setting [7]) was -14.3%; in assay [3] (setting [8]), -12.4%; in assay [3] (setting [9]), -9.83%; in assay [3] (setting [10]) it was -16.3%. The Potency entry in assay [4] is “inactive”.
As for `CN1CCN(c2c(F)cc3c(=O)c(C(=O)O)cn(CCF)c3c2F)CC1`, the Potency entry in assay [1], in assay [2] and in assay [4] was “inactive” throughout. Also, the activity, negative = cell killing in assay [3] (setting [7]) was -2.67%; in assay [3] (setting [8]), -2.82%; in assay [3] (setting [9]), -15.5%; in assay [3] (setting [10]), -9.27%.
For `CC[C@H](NC(C)C)[C@H](O)c1ccc(O)c2[nH]c(=O)ccc12`, the Potency entry in assay [1], in assay [2] and in assay [4] was “inactive” throughout. Moreover, the activity, negative = cell killing was -9.21% in assay [3] (setting [7]), -7.02% in assay [3] (setting [8]), -27% in assay [3] (setting [9]) and 18.7% in assay [3] (setting [10]).
For `CN1CCN(c2c(F)cc3c(=O)c(C(=O)O)cn4c3c2OCN4C)CC1`, the Potency result in assay [1] and in assay [2] was “inactive” each time. Besides, the activity, negative = cell killing in assay [3] (setting [7]) was 0.422%; in assay [3] (setting [8]) it was -17.1%; in assay [3] (setting [9]), -24%; in assay [3] (setting [10]), 18%.
As for `COc1ccccc1OCC(O)COC(N)=O` (stereo not drawn), the Potency result in assay [1], in assay [2] and in assay [4] was “inactive” in each case. For the same compound, the activity, negative = cell killing in assay [3] (setting [11]) was -0.35%; in assay [3] (setting [12]) it was -3.25%; in assay [3] (setting [13]), -10.3%; in assay [3] (setting [14]) it was -18%.
Take `O=S(=O)(c1cccc2cnccc12)N1CCCNCC1`: the Potency result in assay [1], in assay [2] and in assay [4] was “inactive” each time. The activity, negative = cell killing in assay [3] (setting [7]) was -0.368%; in assay [3] (setting [8]), -10.7%; in assay [3] (setting [9]) it was -20.9%; in assay [3] (setting [10]) it was -21.1%.
In the case of `CN(CCOc1ccc(CC2SC(=O)NC2=O)cc1)c1ccccn1` (stereo not drawn), the Potency entry in assay [1], in assay [2] and in assay [4] was “inactive” in each case. Moreover, the activity, negative = cell killing in assay [3] (setting [7]) is -18.3%; in assay [3] (setting [8]), -26.6%; in assay [3] (setting [9]), -36.2%; in assay [3] (setting [10]) it was 15.3%.
`C#CCN[C@@H]1CCc2ccccc21`: the Potency result in assay [1], in assay [2] and in assay [4] was “inactive” each time. Also, the activity, negative = cell killing in assay [3] (setting [7]) is -8.4%; in assay [3] (setting [8]), -8%; in assay [3] (setting [9]), -26%; in assay [3] (setting [10]) it was -23.8%.
`CCOC(=O)c1ccc(OC(=O)CCCCCN=C(N)N)cc1`: the Potency entry in assay [1] and in assay [2] was “inactive” each time. Moreover, the activity, negative = cell killing was -4.52% in assay [3] (setting [11]), -7.17% in assay [3] (setting [12]), -2.23% in assay [3] (setting [13]) and -25.1% in assay [3] (setting [14]).
For `CC(C)OC(=O)OCOP(=O)(CO[C@H](C)Cn1cnc2c(N)ncnc21)OCOC(=O)OC(C)C`, the Potency result in assay [1], in assay [2] and in assay [4] was “inactive” throughout. Moreover, the activity, negative = cell killing in assay [3] (setting [7]) is -7.36%; in assay [3] (setting [8]) it was -12.2%; in assay [3] (setting [9]), -9.04%; in assay [3] (setting [10]), -6.09%.
As to `CNCC[C@H](Oc1cccc2ccccc12)c1cccs1`, the Potency entry in assay [1] and in assay [2] was “inactive” in each case. In addition, the activity, negative = cell killing in assay [3] (setting [10]) was -0.487%. The Potency in assay [3] (tumour line A) was 3.55 µM (active); in assay [3] (tumour line B), 28.2 µM (active); in assay [3] (tumour line D) it was 17.8 µM (active); in assay [4], 28.2 µM (active).
As to `Nc1[nH]c(=O)ncc1F`, the Potency entry in assay [1], in assay [2] and in assay [4] was “inactive” throughout. The activity, negative = cell killing in assay [3] (setting [11]) is 6.56%; in assay [3] (setting [12]), -3.24%; in assay [3] (setting [13]), -9.05%; in assay [3] (setting [14]), -15%.
Turning to `O=C(O)CSCC(=O)NC1CCSC1=O` (stereo not drawn), the Potency result in assay [1], in assay [2] and in assay [4] was “inactive” in each case. Further, the values for the activity, negative = cell killing in assay [3] (setting [7]) and in assay [3] (setting [10]) were -7.24% and 18.1%, respectively.
On to `CC(=O)CC(c1ccccc1)c1c(O)c2ccccc2oc1=O` (stereo not drawn), for which the Potency entry in assay [1], in assay [2] and in assay [4] was “inactive” in each case. Besides, the activity, negative = cell killing in assay [3] (setting [7]) is -11.1% and -14.3%; in assay [3] (setting [8]), 1.21% and -22.4%; in assay [3] (setting [9]), -22%; in assay [3] (setting [10]), -1.82% and -1.98%. The max response in assay [5] was 2.18%. In assay [6], the outcome was inactive.
